This is a sample that favours compounds with a hit; in the whole collection about 4.1% have one here.
p-CIP stab down – p/CIP-EGFP fusion destabilizers, primary screen, fluorescence, F442A cells. decrease of EGFP signal, % at 10 µM. 290,000 compounds, 0.01% hits. Q05BA5. 16 h;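 active = EGFP signal decrease of at least 30% at 10 µM or well 3 SD below plate mean, unless failing retest; inactive = the rest, including hits failing retest or dose response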
Target sequence (Q05BA5 1-1403): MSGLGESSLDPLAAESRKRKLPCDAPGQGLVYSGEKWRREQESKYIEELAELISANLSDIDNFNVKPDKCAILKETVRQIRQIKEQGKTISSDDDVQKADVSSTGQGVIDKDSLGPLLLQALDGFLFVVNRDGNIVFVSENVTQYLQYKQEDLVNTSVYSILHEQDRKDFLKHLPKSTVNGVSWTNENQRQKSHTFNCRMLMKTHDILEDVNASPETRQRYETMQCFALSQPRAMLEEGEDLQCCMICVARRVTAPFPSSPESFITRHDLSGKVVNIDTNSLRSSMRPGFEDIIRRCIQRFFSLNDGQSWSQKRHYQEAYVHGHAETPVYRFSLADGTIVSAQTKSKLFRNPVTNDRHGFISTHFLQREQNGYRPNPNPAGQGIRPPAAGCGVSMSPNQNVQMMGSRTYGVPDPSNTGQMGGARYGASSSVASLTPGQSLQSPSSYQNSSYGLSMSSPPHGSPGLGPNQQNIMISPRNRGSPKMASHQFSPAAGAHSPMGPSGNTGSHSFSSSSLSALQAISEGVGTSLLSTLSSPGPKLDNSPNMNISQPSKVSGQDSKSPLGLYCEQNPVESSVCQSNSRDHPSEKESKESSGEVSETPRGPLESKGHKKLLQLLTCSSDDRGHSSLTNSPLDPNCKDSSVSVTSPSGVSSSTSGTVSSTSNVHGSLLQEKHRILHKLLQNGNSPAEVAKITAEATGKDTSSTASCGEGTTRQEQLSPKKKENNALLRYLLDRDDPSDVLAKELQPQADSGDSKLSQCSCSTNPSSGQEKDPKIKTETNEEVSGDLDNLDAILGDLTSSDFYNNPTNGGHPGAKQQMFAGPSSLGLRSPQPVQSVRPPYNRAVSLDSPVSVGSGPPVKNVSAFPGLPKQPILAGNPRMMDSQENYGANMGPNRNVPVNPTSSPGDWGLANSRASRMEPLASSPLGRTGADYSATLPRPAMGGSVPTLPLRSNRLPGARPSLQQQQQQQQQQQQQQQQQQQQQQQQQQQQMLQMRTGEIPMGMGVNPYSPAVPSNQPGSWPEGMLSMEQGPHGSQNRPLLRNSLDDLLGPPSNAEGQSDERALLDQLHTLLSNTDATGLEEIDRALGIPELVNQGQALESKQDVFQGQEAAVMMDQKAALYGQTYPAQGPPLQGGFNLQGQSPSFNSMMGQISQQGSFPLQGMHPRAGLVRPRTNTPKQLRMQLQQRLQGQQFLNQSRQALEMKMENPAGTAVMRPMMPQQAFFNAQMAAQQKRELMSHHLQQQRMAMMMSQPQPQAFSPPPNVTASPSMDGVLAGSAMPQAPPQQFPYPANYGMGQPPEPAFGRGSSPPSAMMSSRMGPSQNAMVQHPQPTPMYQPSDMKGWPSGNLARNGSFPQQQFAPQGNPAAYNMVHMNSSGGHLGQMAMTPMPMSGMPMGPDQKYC
FAS TE block – FAS thioesterase domain inhibitors, primary screen, biochemical, fluorescence intensity, uHTS. AID 602261, 2012. inhibition, % at 15 µM. Fatty acid synthase (Homo sapiens), P49327. 360,000 compounds, 0.67% hits. recombinant FAS-TE, OMFH fluorogenic substrate, fluorescence endpoint;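 active = compounds whose normalised, plate-corrected inhibition of enzyme fluorescence in the single-dose primary screen is 50% or more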;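 also: 0% = DMSO with enzyme and 100% = substrate without enzyme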
beta cell repl – inducers of MIN6 beta-cell proliferation, primary screen, ATP luminescence, uHTS | MIN6 cells proliferation, ATPlite luminescence, 48 h; cells starved in 0.2% serum; 100% = growth in 10% serum | proliferation, % at 10 µM | 330,000 compounds, 0.29% hits | AID 2380, 2010;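 active = compounds whose signal lies at least 3.5 SD above the mean of all wells on their plate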;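 also: 0% = DMSO-treated cells in low-serum medium and 100% = 10% serum control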
NR3A LBD binder – binders of NR3A ligand-binding domain, primary screen, biophysical, differential scanning fluorimetry, uHTS; Glutamate receptor ionotropic, NMDA 3A (GRIN3A) ligand-binding domain; NR3A LBD differential scanning fluorimetry, Tm shift; 0% = protein alone, 100% = glycine-bound protein; Tm shift relative to glycine control, % at 25 µM; 340,000 compounds, 2.5% hits;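 active = melting temperature shift of at least 10% of the positive control shift, at one fixed dose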
MPTP block – mitochondrial permeability transition pore inhibitors, primary screen, biochemical, isolated mouse mitochondria, absorbance; inhibition, % at 10 µM; AID 602449, 2012; 360,000 compounds, 1.4% hits; Ca2+ swelling absorbance, 30 min;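 active = inhibition of 50% or more, scaled per plate between neutral and stimulator controls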;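 also: 0% = DMSO wells given calcium and 100% = 1 mM EGTA wells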
FAS-TE conf – FAS thioesterase domain inhibitors, confirmation, biochemical, fluorescence intensity, single concentration; 2,300 compounds, 45% hits; shares compounds with FAS TE block; inhibition, % at 15 µM; recombinant FAS-TE, OMFH fluorogenic substrate;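 active = compounds inhibiting the enzyme by at least 50% at 15 µM in any one of the replicates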;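 also: 0% = enzyme with DMSO only and 100% = wells lacking enzyme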
An asterisk follows results filed as active; / = no result given.

SMILES	p-CIP stab down	FAS TE block	beta cell repl	NR3A LBD binder	MPTP block	FAS-TE conf
COc1ccc([C@H]2CC(=O)C=C(c3ccc(Cl)c(C(F)(F)F)c3)C2)cc1	/	54*	-7	-19	0	-1
CC(=O)Nc1cc(-c2cccc(C(=O)NCCO)c2)cn2c(-c3ccc(F)c(Cl)c3)cnc12	/	2	/	/	1	/
Cc1cc(C)cc(NC(=O)CCNC(=O)c2ccc([N+](=O)[O-])cc2)c1	-1	69*	/	-1	1	16
COc1ccc(/C=C(/NC(=O)c2ccc([N+](=O)[O-])cc2)C(=O)NC(C)(C)C)cc1	5	70*	-2	0	1	55*
O=C(COC(=O)c1cc([N+](=O)[O-])ccc1N1CCOCC1)c1ccc(Br)cc1	/	63*	1	2	0	7
COc1ccccc1CNC(=O)COC(=O)/C=C/c1ccc2c(c1)OCO2	/	0	8	-2	-1	/
COc1cc2c(cc1NC(=O)CSc1ccccn1)oc1ccccc12	7	29	1	0	2	/
C/C(Cl)=C/Cn1c(SCC(C)C)nc2c1c(=O)[nH]c(=O)n2C	4	-1	3	2	1	/
CCCNC(=O)c1ccc(N2CCC3(CC2)CC(c2cccc(Br)c2)=NO3)c(NC(=O)c2c(Cl)cccc2Cl)c1	/	54*	-3	2	1	16
Cc1ccc(NC(=O)C(C)Sc2nnc3n2CCCCC3)cc1S(=O)(=O)N1CCOCC1 (stereo not given)	/	-5	/	/	-1	/
CCOc1ccccc1N1CCN(C(=O)c2cc(-c3cc(OC)ccc3OC)nc3ccccc23)CC1	56	30	-7	-2	1	/
O=C(Nc1ccccc1)C1=C(c2ccccc2)S(=O)(=O)CCS1(=O)=O	-32	80*	/	-1	-1	37
COCCCNC(=O)C[C@@H]1C[C@@]2(C(=O)OC)CC(C)(C)CC=C2N(Cc2ccccc2)C1=O	/	/	/	/	0	/
COc1ccc(C(=O)Oc2ccc(/C=N/NC(=O)c3ccccc3OC)cc2[N+](=O)[O-])cc1	-2	10	0	1	-15	/
COc1cc(OC)c(C2=NOC(C(=O)N3CCc4ccccc4C3)C2)cc1Cl (stereo not given)	6	80*	2	-6	24	60*
Fc1ccc(Nc2nnc(-c3ccncc3)s2)cc1Cl	/	6	/	/	8	/
CCNc1nc(NCC)n2c(SCC(=O)c3ccc(C(C)C)cc3)nnc2n1	2	-7	-1	-3	1	/
C/C(=C/CCC(C)[C@H]1CC[C@@]2(C)C3=C(CC[C@]12C)[C@@]1(C)CCC(=O)C(C)(C)[C@@H]1CC3)C(=O)O (stereo not given in full)	-8	74*	/	-5	15	3
CC(=O)c1cccc(-c2ccnc3c2CC(C(=O)Nc2ccc(F)c(Cl)c2)O3)c1 (stereo not given)	/	60*	/	/	3	58*
O=C(CN1CCN(S(=O)(=O)c2ccc(Cl)c(C(F)(F)F)c2)CC1)NC(=O)NC1CCCCC1	/	77*	/	-4	1	20*
Cc1nn(-c2ccccc2)c2c1C(c1ccc([N+](=O)[O-])cc1)N1C(=N2)C(=O)Nc2ccccc21 (stereo not given)	-13	79*	-6	-1	0	1
Cc1ccc(-c2cc(C(F)F)n3ncc(C(=O)Nc4c(C)nn(Cc5ccccc5Cl)c4C)c3n2)cc1	-8	50*	-4	4	2	8
CC1(C)C(=O)Nc2ccccc2N1C(=O)COC(=O)/C=C/c1ccc(OC(F)F)cc1	/	-2	-1	4	1	/
O=C1OCCN1C(=O)[C@H]1[C@H](c2ccc(F)cc2)C(c2ccc(F)cc2)=NN1c1ccccc1	-4	74*	-9	-4	0	4
O=C(CN(c1ccc(Cl)cc1)S(=O)(=O)c1ccccc1)N/N=C/c1ccco1	-12	58*	-2	-2	-5	41*
COc1ccc(C2CC(c3cccs3)=NN2C(=O)CSc2nc(=O)n3ccccc3n2)cc1 (stereo not given)	/	43	-5	-2	-1	/
